Assay results taken from PubChem BioAssay AID1159580 (chemical genetic matrix, 2015).
About 2,000 (36%) of roughly 5,500 compounds were called active. About 18% were inconclusive and are not listed. Cut-off read from the data, not from the text of the source: active = normalized growth mostly below about 0.91 (no sharp cut-off); inconclusive = no clear call, values can overlap the other calls; inactive = mostly above about 0.92. This is one part of the list.

Experiment: chemical genetic growth profiling, strain panel (AID 1159580);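 note: tested at 20 µM; growth read once vehicle control cultures reached saturation at 30 °C; 1 = growth at the plate median or of vehicle wells; lower values mean less growth of the strain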
Settings: S. cerevisiae deletion strains, growth OD

Measured: normalized growth

O=C(O)c1ccc2c(c1)OCO2
inactive: locus YAL021C, strain ccr4, active compounds read low 1.01 | locus YAL026C, strain drs2, active compounds read low 0.983 | locus YAL030W, strain snc1, active compounds read low 1.01 | locus YBL061C, strain skt5, active compounds read low 1 | locus YBR009C, strain hhf1, active compounds read low 0.997 | locus YBR023C, strain chs3, active compounds read low 1.01 | locus YBR171W, strain sec66, active compounds read low 0.992 | locus YBR231C, strain swc5, active compounds read low 1.01 | locus YBR279W, strain paf1, active compounds read low 1.01 | locus YCL011C, strain gbp2, active compounds read low 0.979 | locus YCL016C, strain dcc1, active compounds read low 1.01 | locus YCL061C, strain MRC1, active compounds read low 0.984 | locus YCL069W, strain vba3, active compounds read low 0.984 | locus YCR088W, strain abp1, active compounds read low 0.984 | locus YDL005C, strain med2, active compounds read low 1.01 | locus YDL040C, strain nat1, active compounds read low 1.01 | locus YDR001C, strain nth1, active compounds read low 0.982 | locus YDR069C, strain doa4, active compounds read low 1.02 | locus YDR137W, strain rgp1, active compounds read low 1.01 | locus YDR159W, strain sac3, active compounds read low 0.98 | locus YDR195W, strain ref2 1.02 | locus YDR297W, strain sur2, active compounds read low 1.01 | locus YDR334W, strain swr1, active compounds read low 0.994 | locus YDR335W, strain msn5, active compounds read low 1.01 | locus YDR392W, strain spt3, active compounds read low 0.979 | locus YEL003W, strain gim4, active compounds read low 0.98 | locus YEL037C, strain rad23, active compounds read low 0.987 | locus YEL061C, strain CIN8 (second series), active compounds read low 0.988 | locus YER015W, strain faa2, active compounds read low 0.997 | locus YER016W, strain bim1, active compounds read low 1.01 | locus YER111C, strain swi4, active compounds read low 0.978 | locus YER155C, strain BEM2 (second series), active compounds read low 0.992 | locus YFR010W, strain ubp6, active compounds read low 0.994 | locus YGL167C, strain pmr1, active compounds read low 1.02 | locus YGL173C, strain kem1, active compounds read low 1.01 | locus YGL227W, strain vid30, active compounds read low 0.973 | locus YGL240W, strain doc1, active compounds read low 0.998 | locus YGL253W, strain hxk2, active compounds read low 1.01 | locus YHR013C, strain ard1, active compounds read low 1.05 | locus YHR027C, strain rpn1, active compounds read low 1.03 | locus YHR142W, strain chs7, active compounds read low 1 | locus YJL092W, strain hpr5, active compounds read low 0.985 | locus YJL095W, strain BCK1 (second series), active compounds read low 1.02 | locus YJL115W, strain asf1, active compounds read low 0.994 | locus YJL129C, strain trk1, active compounds read low 0.998 | locus YJL154C, strain vps35, active compounds read low 0.989 | locus YJL164C, strain tpk1, active compounds read low 1 | locus YJL166W, strain qcr8, active compounds read low 1.02 | locus YJL187C, strain SWE1, active compounds read low 1.02 | locus YKL160W, strain elf1, active compounds read low 1 | locus YKR026C, strain gcn3, active compounds read low 0.983 | locus YKR091W, strain srl3, active compounds read low 1.01 | locus YLL001W, strain dnm1, active compounds read low 1.01 | locus YLL026W, active compounds read low 1.01 | locus YLL041C, strain sdh2, active compounds read low 1 | locus YLR027C, strain aat2, active compounds read low 1 | locus YLR221C, strain rsa3, active compounds read low 0.999 | locus YLR258W, strain gsy2, active compounds read low 1 | locus YLR262C, strain YPT6 (second series), active compounds read low 1.01 | locus YLR320W, strain mms22, active compounds read low 1.03 | locus YLR342W, strain FKS1, active compounds read low 1.05 | locus YLR357W, strain rsc2, active compounds read low 1.09 | locus YLR370C, strain arc18, active compounds read low 1.01 | locus YLR384C, strain iki3, active compounds read low 1.01 | locus YML120C, strain ndi1, active compounds read low 1.01 | locus YMR058W, strain fet3, active compounds read low 0.997 | locus YMR125W, strain sto1, active compounds read low 1.07 | locus YMR129W, active compounds read low 1 | locus YMR205C, strain PFK2, active compounds read low 1.01 | locus YMR231W, strain pep5, active compounds read low 1.01 | locus YNL071W, strain lat1, active compounds read low 1.01 | locus YNL209W, strain ssb2, active compounds read low 1.01 | locus YNL248C, strain rpa49, active compounds read low 1.02 | locus YNL322C, strain KRE1 (second series), active compounds read low 0.991 | locus YNR049C, strain mso1, active compounds read low 1.01 | locus YOR001W, strain rrp6, active compounds read low 0.994 | locus YOR070C, strain gyp1, active compounds read low 0.999 | locus YOR080W, strain dia2, active compounds read low 1.01 | locus YOR083W, strain WHI5, active compounds read low 1 | locus YOR106W, strain vam3, active compounds read low 1 | locus YOR265W, strain rbl2, active compounds read low 1 | locus YOR270C, strain vph1, active compounds read low 1.05 | locus YOR290C, strain snf2, active compounds read low 0.967 | locus YPL051W, strain arl3, active compounds read low 1.01 | locus YPL078C, strain atp4, active compounds read low 0.995 | locus YPL106C, strain sse1, active compounds read low 1 | locus YPL240C, strain hsp82, active compounds read low 1.01
